Measured values: PubChem BioAssay (NCI)
Compounds without any hit were thinned out: in the full panel of roughly 79,000, 15% have a hit. Active and inactive are the calls of the source. Rule as the data show it: active = growth inhibition above about 70%; inactive = the rest.

Legend:
[1] = NCI Yeast Anticancer Drug Screen. Data for the wt2 strain (AID 169);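 also: 0% = growth of vehicle-treated yeast cultures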; conditions: S. cerevisiae wt2 strain growth inhibition, active compounds read high
Summary of the method: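 Against vehicle-treated controls, the growth of yeast exposed to each compound was compared, and the inhibition was recorded.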

[2] = NCI Yeast Anticancer Drug Screen. Data for the mlh1 strain (AID 171);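 also: 0% = growth of vehicle-treated control cultures of the same strain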; conditions: S. cerevisiae mlh1 strain growth inhibition, active compounds read high
Summary of the method: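 Measured: yeast growth. Reference: vehicle-treated controls. Organism: strain with a defined alteration affecting DNA damage repair or cell cycle control, treated with compound.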

[3] = NCI Yeast Anticancer Drug Screen. Data for the sgs1 strain (AID 173);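 also: 0% = growth of vehicle-only control cultures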; conditions: S. cerevisiae sgs1 mutant, active compounds read high
Summary of the method: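 Each compound was added to cultures of the altered yeast strain. Growth was recorded, and inhibition was derived by comparison with vehicle controls.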

[4] = NCI Yeast Anticancer Drug Screen. Data for the mlh1 rad18 strain (AID 175); conditions: S. cerevisiae mlh1 rad18 strain growth inhibition, active compounds read high
Summary of the method: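 Genetically defined yeast (DNA repair-deficient) exposed to compounds; growth inhibition determined relative to vehicle.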

[5] = NCI Yeast Anticancer Drug Screen. Data for the rad18 strain (AID 177); conditions: S. cerevisiae rad18 mutant growth inhibition, active compounds read high
Summary of the method: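 Vehicle-treated cultures served as the baseline for scoring compound-induced growth inhibition in DNA-repair-mutant yeast.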

[6] = NCI Yeast Anticancer Drug Screen. Data for the rad52 strain (AID 147);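 also: 0% = growth of vehicle-treated control cultures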; conditions: S. cerevisiae rad52 mutant growth inhibition, active compounds read high
Summary of the method: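 The repair-mutant yeast strain was incubated with compounds, then growth was read and inhibition derived relative to vehicle.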

[7] = NCI Yeast Anticancer Drug Screen. Data for the wt1 strain (AID 149);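 also: 0% = growth of vehicle-treated wt1 cultures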; conditions: S. cerevisiae wt1 strain (SPY 50644) growth inhibition, active compounds read high
Summary of the method: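 wt1 strain grown with compound or vehicle; inhibition taken from the growth difference.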

[8] = NCI Yeast Anticancer Drug Screen. Data for the rad50EPP+ strain (AID 151);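 also: 0% = growth of vehicle-treated control cultures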; conditions: S. cerevisiae rad50 mutant strain, active compounds read high
Summary of the method: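 Vehicle-normalised growth inhibition; rad50EPP+ yeast strain, altered in DNA damage repair, compound-treated.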

[9] = NCI Yeast Anticancer Drug Screen. Data for the mgt1 strain (AID 153); conditions: S. cerevisiae mgt1 mutant growth inhibition, active compounds read high
Summary of the method: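 Vehicle-normalized growth inhibition is determined in mgt1 yeast, a strain selected for a defined alteration in DNA repair or cell cycle control.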

[10] = NCI Yeast Anticancer Drug Screen. Data for the rad50 strain (AID 155);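 also: 0% = growth of vehicle-only cultures of the same strain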; conditions: S. cerevisiae rad50 strain growth inhibition, active compounds read high
Summary of the method: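 DNA repair mutant yeast, compound exposure, growth read-out; inhibition is taken relative to vehicle.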

[11] = NCI Yeast Anticancer Drug Screen. Data for the mec2-1 strain (AID 157); conditions: S. cerevisiae mec2-1 strain, active compounds read high
Summary of the method: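 Mutant yeast (mec2-1) grown with compound; growth inhibition relative to vehicle control reported.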

[12] = NCI Yeast Anticancer Drug Screen. Data for the rad14 strain (AID 159);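 also: 0% = growth of vehicle-treated control cultures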; conditions: S. cerevisiae rad14 strain growth inhibition, active compounds read high
Summary of the method: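 DNA repair-defective yeast, compound-exposed; % growth inhibition derived by comparison with vehicle-treated controls.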

[13] = NCI Yeast Anticancer Drug Screen. Data for the sgs1 mgt1 strain (AID 161);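 also: 0% = growth of cultures given vehicle only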; conditions: S. cerevisiae sgs1 mgt1 strain, active compounds read high
Summary of the method: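 Growth of a repair-deficient yeast mutant was monitored after compound treatment and expressed as inhibition relative to vehicle-treated cultures.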

[14] = NCI Yeast Anticancer Drug Screen. Data for the CLN2oe strain (AID 163);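 also: 0% = growth of vehicle-only control cultures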; conditions: S. cerevisiae CLN2oe strain, active compounds read high
Summary of the method: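 Compounds are applied to yeast harbouring a defined cell-cycle control change; reduced growth compared with vehicle-treated controls gives the value.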

[15] = NCI Yeast Anticancer Drug Screen. Data for the cln2 rad14 strain (AID 165);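 also: 0% = growth equal to vehicle treated cultures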; conditions: S. cerevisiae cln2 rad14 strain, active compounds read high
Summary of the method: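 Readout is yeast growth inhibition versus vehicle-treated controls, using a strain with cln2 and rad14 alterations exposed to compound.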

[16] = NCI Yeast Anticancer Drug Screen. Data for the bub3 strain (AID 167); conditions: S. cerevisiae bub3 mutant strain, active compounds read high
Summary of the method: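 In this screen, a yeast mutant lacking normal mitotic checkpoint function is challenged with compound. Relative growth versus vehicle gives the inhibition value.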

[17] = at 5.0 µM (retest, dose inferred, filed as 0.5)
[18] = at 50.0 µM (retest, dose inferred, filed as 5.0)

Measured: growth inhibition

[O-][n+]1c2ccc(O)cc2nc2ccc(Cl)cc21
inactive: [1]; at 1.2 µM 5% | [1]; at 3.7 µM 11% | [1]; at 11.0 µM 26% | [1]; at 33.0 µM 46% | [1]; at 100.0 µM 61% | [2]; at 1.2 µM 4% | [2]; at 3.7 µM 10% | [2]; at 11.0 µM 28% | [2]; at 33.0 µM 62% | [3]; at 1.2 µM 4% | [3]; at 3.7 µM 10% | [3]; at 11.0 µM 26% | [3]; at 33.0 µM 46% | [3]; at 100.0 µM 59% | [4]; [17] -24% | [4]; [18] 53% | [5]; at 1.2 µM 7% | [5]; at 3.7 µM 23% | [5]; at 11.0 µM 47%
active: [2]; at 100.0 µM 78% | [4]; at 50.0 µM 86.8% | [5]; at 33.0 µM 79% | [5]; at 100.0 µM 82%

CCCCCCCCCCCCCCCCCCNC
inactive: [6]; at 1.2 µM 15% | [6]; at 3.7 µM -4% | [6]; at 11.0 µM 0% | [6]; at 33.0 µM 14% | [7]; at 1.2 µM 5% | [7]; at 3.7 µM 17% | [7]; at 11.0 µM 12% | [7]; at 33.0 µM 15% | [8]; at 1.2 µM 14% | [8]; at 3.7 µM 10% | [8]; at 11.0 µM 8% | [8]; at 33.0 µM 48% | [9]; at 1.2 µM 17% | [9]; at 3.7 µM 25% | [9]; at 11.0 µM 21% | [9]; at 33.0 µM 26% | [10]; at 1.2 µM -10% | [10]; at 3.7 µM 1% | [10]; [17] 34% | [10]; at 11.0 µM -2% | [10]; at 33.0 µM 17% | [10]; at 50.0 µM 68.5% | [11]; at 1.2 µM 14% | [11]; at 3.7 µM 3% | [11]; [17] 50% | [11]; at 11.0 µM -3% | [11]; at 33.0 µM 18% | [11]; at 50.0 µM 69% | [12]; at 1.2 µM -22% | [12]; at 3.7 µM -16% | [12]; at 11.0 µM -16% | [12]; at 33.0 µM -9% | [13]; [17] -6% | [14]; at 1.2 µM 13% | [14]; at 3.7 µM 19% | [14]; at 11.0 µM 2% | [14]; at 33.0 µM -4% | [15]; [17] 32% | [15]; at 50.0 µM 8.1% | [16]; at 1.2 µM 12% | [16]; at 3.7 µM 15% | [16]; [17] 50% | [16]; at 11.0 µM 32% | [16]; at 33.0 µM 20% | [1]; at 1.2 µM -35% | [1]; at 3.7 µM -17% | [1]; at 11.0 µM -40% | [1]; at 33.0 µM -24% | [2]; at 1.2 µM -26% | [2]; at 3.7 µM -10% | [2]; at 11.0 µM -8% | [2]; at 33.0 µM -40% | [3]; at 1.2 µM -9% | [3]; at 3.7 µM -27% | [3]; at 11.0 µM -27% | [3]; at 33.0 µM -16% | [4]; [17] 41% | [4]; at 50.0 µM 61.3% | [5]; at 1.2 µM 17% | [5]; at 3.7 µM 7% | [5]; at 11.0 µM 7% | [5]; at 33.0 µM 18%
active: [6]; at 100.0 µM 95% | [7]; at 100.0 µM 86% | [8]; at 100.0 µM 89% | [9]; at 100.0 µM 96% | [10]; [18] 90% | [10]; at 100.0 µM 87% | [11]; [18] 95% | [11]; at 100.0 µM 96% | [12]; at 100.0 µM 75% | [13]; [18] 97% | [13]; at 50.0 µM 81.2% | [14]; at 100.0 µM 77% | [15]; [18] 92% | [16]; [18] 96% | [16]; at 50.0 µM 87.1% | [16]; at 100.0 µM 94% | [1]; at 100.0 µM 82% | [2]; at 100.0 µM 70% | [3]; at 100.0 µM 87% | [4]; [18] 94% | [5]; at 100.0 µM 88%
